Measurements: PubChem BioAssay (NCI)
About 83,000 compounds went through this panel and 20% of them were active in at least one assay; those are over-represented in the sample as a whole.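 Compound tested at a single concentration for 48 hours in 96-well plates; a percent growth value below 10 was scored as active.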 Unmarked numbers belong to inactive results. The source made the active and inactive calls.

Key:
Assay in all cases: NCI-60 one-dose screen, 48 h (100 = growth as untreated, 0 = no growth, -100 = all killed)
Conditions in all cases: 10 µM
NCI-H23 lung = test system: NCI-H23 lung
NCI-H226 lung = test system: NCI-H226 lung
HOP-62 NSCLC = test system: HOP-62 NSCLC
NCI-H460 lung = test system: NCI-H460 lung
HOP-92 NSCLC = test system: HOP-92 NSCLC
NCI-H522 lung = test system: NCI-H522 lung
A549/ATCC NSCLC = test system: A549/ATCC NSCLC
786-0 renal = test system: 786-0 renal
COLO 205 colon = test system: COLO 205 colon
DU-145 prostate = test system: DU-145 prostate
K-562 leukemia = test system: K-562 leukemia
MALME-3M melanoma = test system: MALME-3M melanoma
MDA-MB-231 breast = test system: MDA-MB-231 breast
RXF 393 renal = test system: RXF 393 renal
SF-268 CNS = test system: SF-268 CNS
SF-295 CNS = test system: SF-295 CNS
SF-539 CNS = test system: SF-539 CNS
UACC-257 melanoma = test system: UACC-257 melanoma
M14 melanoma = test system: M14 melanoma

Row | SMILES | growth (NCI-H23 lung) | growth (NCI-H226 lung) | growth (HOP-62 NSCLC) | growth (NCI-H460 lung) | growth (HOP-92 NSCLC) | growth (NCI-H522 lung) | growth (A549/ATCC NSCLC) | growth (786-0 renal) | growth (COLO 205 colon) | growth (DU-145 prostate) | growth (K-562 leukemia) | growth (MALME-3M melanoma) | growth (MDA-MB-231 breast) | growth (RXF 393 renal) | growth (SF-268 CNS) | growth (SF-295 CNS) | growth (SF-539 CNS) | growth (UACC-257 melanoma) | growth (M14 melanoma)
1 | CCCc1cn(CC(=O)Nc2nc3ccccc3s2)nn1 | 110% | 106% | 102% | 103% | 109% | 93.8% | 98.4% | 108% | 109% | 117% | 106% | 101% | 98.9% | 114% | 98.8% | 104% | 99.5% | 106% | 102%
2 | CCN(CCCNc1cc2c(c(N)c1S(=O)(=O)O)C(=O)c1ccccc1C2=O)c1ccccc1 | 89.3% | 84.4% | 92.1% | 102% | 112% | 96.3% | 104% | 96.3% | 109% | 124% | 101% | 97% | 88.9% | 108% | 109% | 111% | 98.4% | 102% | 98.3%
3 | COc1ccc(/C=C2\CCCC3=C2NC(N)=NC3c2ccc(OC)cc2)cc1 (stereo unspecified) | 94.1% | 77.3% | 110% | 99.2% | 68.6% | 77.3% | 89.4% | 106% | 112% | 109% | 107% | 99.6% | 96.9% | 99.3% | 109% | 104% | 107% | 91.2% | 106%
4 | Oc1ccc(/C=N/N=C2c3ccccc3-c3ccccc32)c(O)c1 | 70.2% | 60.5% | 82.3% | 83.2% | 79.5% | 74.5% | 54.8% | 80.4% | 88% | 90% | 64.8% | 105% | 48.3% | 49.6% | 83.1% | 101% | 89.1% | 84.7% | 74.4%
5 | COc1cc(/C=C/c2cc(/C=C/c3ccc(O)c(OC)c3)nc(N)n2)ccc1O | -2.79% (active) | 11.7% | 4.85% (active) | 5.54% (active) | -21.2% (active) | -41.3% (active) | 10.1% | -58.9% (active) | -50.4% (active) | 13% | 5.49% (active) | -28.9% (active) | 3.39% (active) | -63.9% (active) | 3.56% (active) | -5.25% (active) | 11.9% | -1.9% (active) | -26.1% (active)
6 | COc1cc(/C=C/c2cc(/C=C/c3ccc(O)c(OC)c3)n(C(=O)Nc3ccccc3Cl)n2)ccc1O | -25.8% (active) | -3.72% (active) | 8.39% (active) | 7.39% (active) | -14.4% (active) | -18.7% (active) | 8.75% (active) | -14.8% (active) | -73.5% (active) | 1.28% (active) | 2.27% (active) | 8.27% (active) | 17.7% | -50.3% (active) | -6.38% (active) | 2.83% (active) | 4.06% (active) | 1.28% (active) | 0.265% (active)
7 | O=C(Nc1cc(Cl)cc2c1-c1ccc(Cl)cc1C2O)C(Cl)Cl (stereo unspecified) | 79.5% | 55% | 83.3% | 35.9% | 77.1% | 84.2% | 74.5% | 98.4% | 94.2% | 60.1% | 81.9% | 105% | 74.4% | 63.8% | 91.9% | 83.4% | 84.2% | 89.8% | 85.3%
8 | CCOC(=O)c1cc(C(=O)c2ccc(Cl)cc2)n2ccc(-c3cc[n+](CC(=O)c4ccc(OC)cc4)cc3)cc12 | 88.2% | 102% | 87.7% | 3.93% (active) | 67.8% | 70.8% | 32.2% | 9.1% (active) | 42.8% | 30.3% | -52.9% (active) | 99.6% | 70.9% | 73.6% | 78.5% | 106% | 89.5% | 101% | 56.8%
9 | CN1C(=O)C2(Nc3cc(Cl)ccc3S2)c2cc(Cl)ccc21 (stereo unspecified) | 82.7% | 80% | 101% | 95.2% | 71.7% | 95.2% | 97.3% | 102% | 93.2% | 104% | 75.4% | 113% | 69.3% | 106% | 93.8% | 99.3% | 106% | 101% | 102%
